High-throughput results deposited in PubChem by National Center for Advancing Translational Sciences (NCATS).
An excerpt weighted towards active compounds, which were near 19% of everything screened.
TDP1 inh – blocks human tyrosyl-DNA phosphodiesterase 1; Q9NUW8; recombinant TDP1, AlphaScreen DNA substrate cleavage; 350,000 tested, 0.28% active; Potency, µM (series often up to 130 µM), inactives show at the top dose activity change, negative = inhibition, usual class: inhibitors; note: nearly all actives have a fitted effect of over 40% in size
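Recombinant E. coli-expressed Tdp1 (1 nM) preincubated with compound 15 min at RT, then 5'-biotin/3'-phosphotyrosine-FITC DNA substrate (15 nM) added for 5 min. AlphaScreen beads (10 ug/ml) added, 10 min RT; tyrosine-FITC cleavage read as signal loss.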
DT40 TDP1 no CPT – qHTS for Inhibitors of human tyrosyl-DNA phosphodiesterase 1 (TDP1): qHTS in cells in absence of CPT | Potency, µM (doses to about 46.2 µM), for the others: top-dose activity change, negative = growth inhibition, hits mostly inhibitors | DT40 Tdp1-/- hTDP1 cells, no CPT, ATP luminescence, 48 h | 420,000 tested, 15% active | AID 686978, 2013; note: nearly all actives have a fitted effect of over 55% in size
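Chicken DT40 Tdp1-/- cells complemented with human TDP1, screened without camptothecin (DMSO vehicle only), 400 cells/well. Compounds pin-transferred, cells incubated at 37 °C for at least 48 hr. Growth read as ATP-dependent luminescence (CellTiter-Glo, 30 min at RT).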
RORg inh – inhibitors of mouse ROR gamma transcriptional activity; Drosophila S2 Gal4-RORgamma UAS-luciferase reporter, 20 h; Potency, µM (doses to about 53.6 µM), for inactives: at the highest dose activity change, negative = inhibition, actives largely listed as inhibitors; 310,000 tested, 5.4% active; note: nearly all actives have a fitted effect of over 60% in size
Target sequence (P51450 whole entry, looked up, the tested form may be a part): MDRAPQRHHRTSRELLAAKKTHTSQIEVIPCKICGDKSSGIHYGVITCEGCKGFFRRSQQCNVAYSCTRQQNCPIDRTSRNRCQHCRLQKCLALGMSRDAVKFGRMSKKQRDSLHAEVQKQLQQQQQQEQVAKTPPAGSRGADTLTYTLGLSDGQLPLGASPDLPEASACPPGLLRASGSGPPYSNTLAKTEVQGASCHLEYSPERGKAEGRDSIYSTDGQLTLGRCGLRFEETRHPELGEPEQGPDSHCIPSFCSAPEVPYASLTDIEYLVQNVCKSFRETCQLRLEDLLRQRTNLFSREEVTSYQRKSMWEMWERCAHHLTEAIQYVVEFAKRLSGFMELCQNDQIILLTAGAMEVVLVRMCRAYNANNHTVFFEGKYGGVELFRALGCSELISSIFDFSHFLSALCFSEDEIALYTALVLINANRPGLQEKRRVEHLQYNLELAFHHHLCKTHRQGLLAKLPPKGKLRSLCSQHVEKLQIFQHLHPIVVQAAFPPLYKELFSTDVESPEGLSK
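Drosophila Schneider cells stably carrying a metallothionein-driven Gal4 DBD–ROR gamma fusion and a UAS-Photinus luciferase reporter were exposed to compound for 1 hr, then induced with copper sulfate (700 uM final) for 20 hr at ambient temperature before luminescence reading.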
Gal4-VP16 FLuc – counter-screen for ROR gamma inhibitors: Gal4-VP16 reporter; Drosophila S2 Gal4-VP16 UAS-luciferase, luminescence, 20 h; Potency, µM (doses to about 53.6 µM), for inactives: top-dose activity, negative = inhibition, most hits filed as inhibitors; 310,000 tested, 3.5% active; AID 2546;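 note: Gal4-VP16 expression switched on by copper sulfate through the metallothionein promoter; nearly all actives have a fitted effect of over 50% in size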
DT40 TDP1 CPT – DT40-hTDP1 cell growth loss with CPT; chicken DT40 Tdp1-/-;hTDP1 cells + 20 nM CPT, ATP luminescence, 48 h; Potency, µM (doses to about 46.2 µM), for the others: top-dose activity change, negative = growth inhibition, usual class: inhibitors; 420,000 tested, 12% active; note: nearly all actives have a fitted effect of over 55% in size
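Chicken DT40 Tdp1-/- cells stably complemented with human TDP1 were seeded at 400 cells/well in medium containing 20 nM camptothecin, exposed to pin-transferred compounds, and grown at 37 °C for at least 48 hr. Viability was read as ATP luminescence.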
An asterisk follows results filed as active; ? = inconclusive; / = not tested or not shown; [ ] = another dose, or the depositor's remark. Calls come from the whole dose curve; as a rule, active = well fitted curve in the direction sought with a large enough effect; inconclusive = small, poorly fitted or top-dose-only effect, or another doubt; inactive = no such curve, though single readings can be large; an effect the other way counts as inactive or inconclusive. % is set by controls: 0 for no effect and ±100 for the full control effect; potency is the fitted concentration of half-maximal effect.

SMILES | TDP1 inh | DT40 TDP1 no CPT | RORg inh | Gal4-VP16 FLuc | DT40 TDP1 CPT
CCc1nc(Nc2cccc(O)c2)c2oc3ccccc3c2n1 | / | 26µM* | ? | ? | ?
COc1ccc(/C=N/NC(=O)c2ccccc2Cl)cc1CSc1nc2ccccc2s1 | 4% | 4.6µM* | -21% | 12% | 5.8µM*
Cc1ccc(-c2csc(N(CCO)CCCn3c(C(F)(F)F)nc4cc(C(F)(F)F)ccc43)n2)cc1 | / | ? | 10µM* | ? | ?
CCOc1ccc(C(C)C)cc1S(=O)(=O)Nc1cccc(-c2ccc(N3CCOCC3)nn2)c1 | 7% | 15µM* | / | / | ?
CC1Cc2ccccc2N1NC(=O)c1ccc(Cl)c(S(N)(=O)=O)c1 (stereo not given) | 3% | -9% | 0% | -23% | 0%
O=C(COc1ccccc1[N+](=O)[O-])N/N=C/c1ccccn1 | 3% | -25% | 11% | 9% | -4%
COc1ccc(N(C(=O)c2snc(C(N)=O)c2N)C(C(=O)NCC2CCCO2)c2ccc(C)o2)cc1OC (stereo not given) | -20% | 18µM* | 13% | 8% | ?
COc1ccccc1OCC(=O)N/N=C/c1cccc2cccnc12 | 2% | 21µM* | 18µM* | ? | ?
Oc1cccc(NC(=S)N=Nc2c(O)[nH]c3ccccc23)c1 | 10% | 13µM* | 15% | -3% | ?
COCCN1CCN(C(=O)c2ccc3c(c2)S(=O)(=O)c2ccccc2C3=O)CC1 | / | / | / | / | -6%
COc1ccccc1-c1nnc(C2CCN(C(=O)c3ccccc3C)CC2)o1 | 4% | -17% | / | / | ?
CC(C)CC(C(=O)OCC(=O)Nc1cccc(Cl)c1)N1C(=O)C2CC=CCC2C1=O (stereo not given) | 5% | -33% | -6% | -10% | -7%
Cc1ccc(N2C(=O)C(CN3CCOCC3)C2c2ccccc2)cc1 (stereo not given) | 4% | 15µM* | ? | -5% | ?
Cc1cc(N2CCN(C(=O)c3ccoc3)CC2)n2nc(-c3ccccc3)cc2n1 | / | 18µM* | / | / | ?
O=C(Nc1ccc([N+](=O)[O-])c(NC(=O)c2cccnc2)c1)c1cccnc1 | / | -7% | / | / | 10%
O=C(CC12CC3CC(CC(C3)C1)C2)Nc1ccccc1N1CCOCC1 | -14% | 10µM* | -17% | 9% | ?
COc1cccc(C(=O)Cn2c(=N)n(C)c3ccccc32)c1 | -8% | 21µM* | 10µM* | ? | 13µM*
Cc1csc2c(N3CCN(C(=S)Nc4ccc(C(F)(F)F)cc4)CC3)ncnc12 | 4% | ? | 5% | ? | ?
COc1ccc(/C=N/NC(=O)c2cccnc2)cc1CN1CCOCC1 | / | -3% | -14% | -3% | 11%
COc1ccccc1-c1nnc(C2CCN(S(=O)(=O)c3ccc(F)c(C)c3)CC2)o1 | 4% | ? | / | / | 15µM*
CN(C)S(=O)(=O)c1ccc(NC(=O)Cn2ccsc2=N)cc1 | 3% | -7% | 6% | -17% | -13%
CCCCNC(=S)NCc1ccc2[nH]c(C)cc2c1 | -5% | ? | 10µM* | ? | ?
CC(=O)N1CCCc2cc(S(=O)(=O)Nc3cccc(C)c3C)ccc21 | 6% | ? | 29% | 9% | ?
Cc1cc(NC(=O)Cc2cn3ccsc3n2)n(-c2ccccc2)n1 | 6% | -4% | -7% | 0% | -12%
CCN(CC(=O)Nc1cc(Cl)ccc1C)C(=O)CC1CCCC1 | 0% | ? | / | / | -26%
SMILES | TDP1 inh | DT40 TDP1 no CPT | RORg inh | Gal4-VP16 FLuc | DT40 TDP1 CPT
O=C(Nc1ccc(C(F)(F)F)cc1)C1CCCCN1S(=O)(=O)c1ccccc1 (stereo not given) | -7%[56.1 µM] | 29µM* | / | / | 9.2µM*
Oc1cccc(-c2c3nc(c(-c4cccc(O)c4)c4ccc([nH]4)c(-c4cccc(O)c4)c4nc(c(-c5cccc(O)c5)c5ccc2[nH]5)CC4)C=C3)c1 | / | 19µM* | / | / | 27µM*
COc1cc2c(cc1OC(C)=O)C(=O)CCCC2 | / | 8% | / | / | -1%
COc1ccc(C(CCN2CCCC(C)C2)c2c(OC)cc(OC)c3c(-c4ccccc4)cc(=O)oc23)cc1 (stereo not given) | 10% | 2.9µM* | ? | -24% | 3.3µM*
COc1ccc(NC(=S)Nc2ccccc2C(F)(F)F)cc1 | 5% | -27% | 11µM* | ? | 1%
Cc1cccc(C(C)C)c1NC(=O)COC(=O)c1cccc(S(=O)(=O)N2CCc3ccccc3C2)c1 | -9% | -26% | -11% | -16% | ?
Cc1sc2ncnc(N3CCC(C(=O)Nc4ccccc4C(C)(C)C)CC3)c2c1C | -3% | 13µM* | / | / | 21µM*
C=C1CCC2C(C)(C)[C@H](O)CC[C@@]2(C)[C@@H]1COc1cc(=O)oc2ccccc12 (stereo not given in full) | 1% | ? | ? | 4% | ?
Fc1ccccc1Cn1nnc2c(NCc3ccccn3)ncnc21 | 7% | -20% | 33% | 20% | -20%
CC1(C)CC2CC(C)(CN2C(=O)COC(=O)c2ccc(Cl)cc2N)C1 (stereo not given) | 2% | 23µM* | 0% | 2% | -15%
C=C1CCN([C@H](C(=O)Nc2ccc(OC)cc2)C(C)C)S(=O)(=O)c2ccccc21 | -5% | ? | -1% | 3% | -23%
CCOc1ccc(CCn2c(-c3ccco3)nc3ccccc3c2=O)cc1OCC | 8% | 0.82µM* | ? | -1% | 1.3µM*
O=c1[nH]c(Sc2ccc([N+](=O)[O-])cc2[N+](=O)[O-])nc2ccccc12 | / | 13µM* | / | / | 3.3µM*
Cc1cc2ncn(C(=O)N3CCC(C)CC3)c2cc1C | 0% | ? | -7% | 10% | 1%
O=c1c(-c2ccccc2)coc2c(CN3CCCCC3)c(O)ccc12 | / | -18% | 11% | 0% | -26%
CCn1c(-c2cc(-c3ccc(C)c(C)c3)nc3ccccc23)n[nH]c1=S | 12% | / | 10µM* | -17% | /
COc1cccc(N2CCN(C(=O)c3ccc(Cn4c(=O)[nH]c5cc(OC)c(OC)cc5c4=O)cc3)CC2)c1 | 9% | 4.1µM* | / | / | 9.2µM*
COC(=O)c1ccc(CSc2nc3c([nH]c4ccccc43)c(=O)n2-c2ccc(Cl)cc2)o1 | 1% | ? | / | / | ?
O=C(C[C@H]1C(=O)N(Cc2ccccc2)C[C@@H]1c1ccc(Br)cc1)Nc1ccc(Br)cc1 | / | 26µM* | / | / | 26µM*
Cc1cc(NC(=O)CSc2nc3c(C)ccc(C)c3cc2C#N)no1 | 4% | -19% | -20% | -9% | ?
COc1cc(CN2CCNC(=O)C2CC(=O)NCCC2=CCCCC2)cc(OC)c1 (stereo not given) | 4% | -21% | 22% | 3% | -24%
CCN(Cc1ccccc1)Cc1c(O)ccc2c(=O)c(-c3ccc(Cl)cc3)coc12 | / | 21µM* | / | / | ?
O=C(Nc1ccc(Br)cn1)C1CCCN1S(=O)(=O)c1ccccc1 (stereo not given) | 5% | ? | -1% | 3% | ?
